Data: PubChem BioAssay

Test: NFkB reporter suppression in cystic fibrosis bronchial cells – cell-based, uHTS hits, panel, cytotoxicity readout, dose response (AID 624344)
Details: CF bronchial epithelial cells, PAF-induced NFkB reporter inhibition, with PAF, run 1; at 79 µM (top of the series) unless noted

Row | SMILES | inhibition
1 | Cc1ccc2occ(/C=N/NC(=O)c3ccccc3C)c(=O)c2c1 | 102%
2 | Cc1nnc(NC(=O)Nc2ccc(Cl)c(Cl)c2)s1 | 91.7%
3 | COc1ccc(-c2cn[nH]c2-c2ccc(OC)cc2)cc1 | 104%
4 | Brc1ccc2ncnc(NCc3cccnc3)c2c1 | 105%

Test: as above
Details: CF bronchial epithelial cells, PAF-induced NFkB reporter inhibition, with PAF, run 2; at 79 µM (top of the series) unless noted

Row | SMILES | inhibition
5 | Cc1ccc2occ(/C=N/NC(=O)c3ccccc3C)c(=O)c2c1 | 110%
6 | Cc1nnc(NC(=O)Nc2ccc(Cl)c(Cl)c2)s1 | 87.1%
7 | COc1ccc(-c2cn[nH]c2-c2ccc(OC)cc2)cc1 | 104%
8 | Brc1ccc2ncnc(NCc3cccnc3)c2c1 | 94.9%
